Assay [1] can be described thus: AP1 Signaling Pathway (AID 357).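 Also: ME-180 reporter cells stimulated with EGF at its EC50 level; % is scaled to controls: 0 for no effect and ±100 for the full control effect.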 Conditions: ME-180 AP-1-bla reporter, EGF-induced, beta-lactamase ratio, 5 h; at 17.2 µM (top of the series) unless noted. In a few lines:
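A ratiometric CCF4 readout (405 nm excitation; 460 and 530 nm emission) quantified AP-1-driven beta-lactamase in ME-180 cells after 5 h with compound and EC50 EGF; AC50 values were derived for activators and inhibitors.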

A short description of assay [2]: NFAT Signaling Pathway (AID 444).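 Also: carbachol stimulus at about its EC50 of 1 µM final; % is scaled to controls: 0 for no effect and ±100 for the full control effect.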 Conditions: Jurkat NFAT-bla M1, carbachol, beta-lactamase ratio, 5 h; at 17.2 µM (top of the series) unless noted. In a few lines:
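Jurkat cells with NFAT-driven β-lactamase reporter and co-expressed M1 receptor, stimulated with carbachol (final 1 uM, ~EC50), compound titration, 5 h at 37 °C. CCF4 loaded 1 h at RT; 460/530 nm ratio gave %activity and AC50.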

Assay [3] in a line: Stat Signaling Pathway (AID 446).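 Also: ME-180 cervical cancer cells given 40 pM IL-6 alongside compound; SIE-controlled beta-lactamase reporter measured as 460/530 nm FRET emission ratio; % is scaled to controls: 0 for no effect and ±100 for the full control effect.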 Conditions: ME-180 SIE beta-lactamase reporter, IL-6 stimulated, 5 h; at 17.2 µM (top of the series) unless noted. The method in brief:
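Reporter line: ME-180 cervical carcinoma, SIE-beta-lactamase. Treatment: compound with 40 pM IL-6, 5 hrs, 37 C, in low-serum OPTI-MEM with 10 mM HEPES pH 7.3. Detection: 460/530 nm fluorescence.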

Assay [4] has as its target Glucocorticoid receptor (Homo sapiens) (UniProt P04150). Description: GR-GFP Redistribution (AID 450;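 active = compounds whose dose series gives a full or clear partial fitted curve of increased nuclear translocation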; also: potency is read from the fitted curve at half-maximal effect). Conditions: U2OS GR-GFP nuclear translocation, laser cytometry, 2 h; series mostly up to 20.6 µM.
The nature of assay [5]: qHTS Assay for Identification of Small Molecule Agonists for Hypoxia Response Element Signaling Pathway (AID 914; active = well fitted activation curve with a large enough effect in the signal ratio, with a control signal flat, not every such curve was filed as active; the % refers to the signal ratio; also: potency is read from the fitted curve at half-maximal effect; as to activation: % of control where 0% means no effect). Particulars: ME-180 (cervical carcinoma) HRE-bla reporter, beta-lactamase ratio, CoCl2, 17 h; activation: active compounds read high. In a few lines: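 Read-out: CCF4 FRET ratio of 460nm to 530nm emission (excitation 405nm) after 2.5 hours at room temperature, taken from HRE-bla ME-180 cells that had been exposed to compound and EC50 CoCl2 for 17 hours.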
Background: Quantitative high-throughput screening tests each substance at several concentrations.

In assay [6] the target is Mitogen-activated protein kinase 10 (Mus musculus) (UniProt Q61831). Description: JNK3 AlphaScreen Assay (AID 530).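 Also: kinase came from lysate of stimulated human HepG2 cells; signal reports phosphorylation of biotinylated GST-cJun 1-79 at Ser73 with 10 µM ATP; % is scaled to controls: 0 for no effect and ±100 for the full control effect.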 Particulars: JNK3 lysate, c-Jun phosphorylation; series mostly up to 57.1 µM. In a few lines: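 Pre-activated (IL-1β/TNFα) JNK3 in HepG2 lysates phosphorylates biotin-GST-cJun(1-79), 10 uM ATP; anti-phospho-cJun(Ser73) AlphaScreen read at room temperature, pH 7.6 Tris buffer. Compounds pre-incubated 15 min as titrations.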
In general terms: In Alpha technology, singlet oxygen from a donor bead excites a nearby acceptor bead.

The target in assay [7] is 3',5'-cyclic-AMP phosphodiesterase 4B (Homo sapiens) (UniProt Q07343). Description: qHTS Assay for Inhibitors of PDE-IV (AID 607; active = well fitted activation curve with a large enough effect in the main read-out, with a control signal flat, not every such curve was filed as active; also: % of control where 0% means no effect). Particulars: HEK293 ACTOne CNG channel cells, membrane potential fluorescence; series mostly up to 22.9 µM. In a few lines:
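Cell-based read-out of cAMP via a modified cyclic nucleotide-gated channel and membrane potential dye (535/590 nm) in HEK293 cells expressing PDE4 endogenously. Compounds tested up to 22.9 uM final; 100 uM RO 20-1724 reference.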

In assay [8] the target is Guanine nucleotide-binding protein G(i) subunit alpha-1 (Homo sapiens) (UniProt P63096). Description: qHTS Assay for Inhibitors of RGS12 GoLoco Motif Activity (Green Fluorophore) (AID 879; active = well fitted curve in the direction sought with a large enough effect; an effect the other way counts as inactive or inconclusive;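 also: 0% = labeled peptide with Gαi1 and full inhibition = labeled peptide alone without protein; negative values mean loss of peptide binding seen as reduced polarization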). Particulars: Galphai1/FITC-RGS12 GoLoco peptide, fluorescence polarization; series mostly up to 57.1 µM. In a few lines:
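Fluorescence polarization assay: 50 nM Gαi1 with 10 nM FITC-labeled RGS12 GoLoco peptide in 10 mM Tris pH 7.5, 150 mM NaCl, 0.1 mM GDP, 0.05% NP40, 10 min at room temperature with compound.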

The nature of assay [9]: Confirmation and Secondary Assay for Modulators of Hemoglobin Beta Chain Splicing at IVS2 705 locus (AID 930; active = well fitted curve in the direction sought with a large enough effect; an effect the other way counts as inactive or inconclusive;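 also: HeLa cells stably expressing the EGFP-705 splicing reporter; GFP fluorescence per well restored by corrected splicing of the IVS2-705 intron in EGFP; % of control where 0% means no effect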). Conditions: HeLa EGFP-705 splicing reporter, GFP fluorescence, 48 h; series mostly up to 46.1 µM. In a few lines: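 HeLa EGFP-705 reporter; 500 cells/well, o/n 37C 5% CO2; cpd 2 d; 488 ex/500-520 em laser scan; total peak GFP intensity/well. Ref: 500 nM […] antisense PNA.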

The target in assay [10] is Muscarinic acetylcholine receptor M1 (Rattus norvegicus) (UniProt P08482). In words: qHTS Assay for Antagonists of Acetylcholine Muscarinic M1 Receptor: Measurement of IP-One Response (AID 944; active = well fitted curve in the direction sought with a large enough effect; an effect the other way counts as inactive or inconclusive; also: nearly all actives have a fitted effect of over 75% in size). Particulars: CHO-M1 cells, IP-One HTRF, antagonist mode; series mostly up to 46.1 µM. The method in brief:
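M1-CHO (rat), 2000 cells/well, overnight recovery; cpd 10 min; carbachol EC80 (200 nM), 30 min, HEPES buffer + 50 mM LiCl pH 7.4; IP-One HTRF, Ex 337, Em 620/665 nm.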

Assay [11] concerns the target Pyruvate kinase (Leishmania mexicana) (UniProt Q27686). Description: qHTS Validation Assay for Inhibitors of Leishmania Mexicana Pyruvate Kinase (AID 945; active = well fitted curve in the direction sought with a large enough effect; an effect the other way counts as inactive or inconclusive;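 also: 0% = DMSO only neutral control wells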). Conditions: purified L. mexicana pyruvate kinase, enzyme activity, E451W mutant enzyme; series mostly up to 57.5 µM. In a few lines: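 Substrate mix (0.5 mM PEP, 0.1 mM ADP, 7 mM MgCl2, 50 mM KCl, pH 7.2 imidazole) received compound by pin tool, then 0.2 nM LmPYK E451W. After 1 h at room temperature, PKLight was added and luminescence measured.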

In assay [12] the target is Pyruvate kinase PKM (Homo sapiens) (UniProt P14618). Description: qHTS Assay for Activators of Human Muscle Pyruvate Kinase (AID 954; active = well fitted curve in the direction sought with a large enough effect, not every such curve was filed as active;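 also: 0% = uninhibited enzyme and -100% = no enzyme or full thiadiazolimine inhibition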). Particulars: purified human muscle pyruvate kinase, luciferase-coupled luminescence, 1 h; series mostly up to 57.5 µM. The method in brief: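 Human PKM2 activity is measured as ATP generation, detected by luciferase-coupled luminescence. The enzyme (0.1 nM) acts on 0.5 mM PEP and 0.1 mM ADP for 1 h at ambient temperature; data are normalized to uninhibited and full-inhibition wells.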

Assay [13] has as its target Alpha-galactosidase A (Homo sapiens) (UniProt P06280). In words: Counterscreen for Glucocerebrosidase Inhibitors: qHTS Assay for Human alpha-Galactosidase at pH 4.5 (AID 992; active = well fitted curve in the direction sought with a large enough effect; an effect the other way counts as inactive or inconclusive; also: 0% is about no effect). Particulars: purified enzyme, fluorogenic substrate; series mostly up to 76.9 µM. The method in brief: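 Quantitative HTS: compounds tested from 0.7 nM up to 77 uM against 2 nM enzyme with 80 uM 4-MU alpha-D-galactopyranoside. The 20 min room-temperature reaction is stopped with 1M NaOH/1M glycine, pH 10.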

In assay [14] the target is alpha-glucosidase (Oryza sativa, rice) (UniProt Q653V4). In words: Counterscreen for Glucocerebrosidase Inhibitors: qHTS Assay for Rice alpha-Glucosidase at pH 5.0 (AID 997; active = well fitted curve in the direction sought with a large enough effect; an effect the other way counts as inactive or inconclusive;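 also: 0% = full activity with enzyme and -100% = basal without enzyme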). Particulars: rice alpha-glucosidase enzyme activity; series mostly up to 76.9 µM. The method in brief: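 Rice alpha-glucosidase (4 nM final) with 400 uM 4-methylumbelliferyl-alpha-D-glucopyranoside in citrate buffer pH 5.0, 20 min at room temperature, stopped at pH 10; fluorescence 365/440 nm, compounds 0.7 nM–77 uM, AC50 from Hill fits.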

For assay [15], the target named is Cytochrome P450 2D6 (Homo sapiens) (UniProt P10635). Description: qHTS Assay for Inhibitors and Substrates of Cytochrome P450 2D6 (AID 891; active = well fitted curve in the direction sought with a large enough effect; an effect the other way counts as inactive or inconclusive; also: potency is read from the fitted curve at half-maximal effect; nearly all actives have a fitted effect of over 60% in size). Conditions: recombinant CYP2D6, luciferin-ME EGE luminescence; series mostly up to 57.1 µM. In a few lines: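 Human CYP2D6 (5 nM) with 30 uM Luciferin-ME EGE (at Km) in 100 mM KPO4, compound preincubated 10 min, then NADPH regeneration system for 60 min at room temperature. Luciferin read by luminescence; normalized to 1.43 uM quinidine.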

Assay [16] has as its target Cytochrome P450 2C19 (Homo sapiens) (UniProt P33261). Description: qHTS Assay for Inhibitors and Substrates of Cytochrome P450 2C19 (AID 899; active = well fitted curve in the direction sought with a large enough effect; an effect the other way counts as inactive or inconclusive; also: potency is read from the fitted curve at half-maximal effect; nearly all actives have a fitted effect of over 60% in size). Particulars: recombinant CYP2C19, luciferin-H EGE luminescence; series mostly up to 57.1 µM. The method in brief: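 Signal comes from luciferase acting on luciferin released by CYP2C19-mediated hydroxylation of Luciferin-H EGE, 10uM (KM). Assay mix: 5nM enzyme, 50mM KPO4; 60 min at 37C with NADPH regeneration. Data normalized against 57uM ketoconazole.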

These results are taken from PubChem BioAssay (NCATS).

Unmarked numbers belong to inactive results. Records with an inconclusive call do not appear. Active and inactive are the calls of the source. Unless noted, calls follow the shape of the dose curve; as a rule, active = well fitted curve in either direction with a large enough effect (not every such curve was filed as active); inconclusive = small, poorly fitted or top-dose-only effect, or another doubt; inactive = flat fitted curve, though single readings scatter.

Glucocorticoid receptor (Homo sapiens), sequence (P04150 whole entry, looked up): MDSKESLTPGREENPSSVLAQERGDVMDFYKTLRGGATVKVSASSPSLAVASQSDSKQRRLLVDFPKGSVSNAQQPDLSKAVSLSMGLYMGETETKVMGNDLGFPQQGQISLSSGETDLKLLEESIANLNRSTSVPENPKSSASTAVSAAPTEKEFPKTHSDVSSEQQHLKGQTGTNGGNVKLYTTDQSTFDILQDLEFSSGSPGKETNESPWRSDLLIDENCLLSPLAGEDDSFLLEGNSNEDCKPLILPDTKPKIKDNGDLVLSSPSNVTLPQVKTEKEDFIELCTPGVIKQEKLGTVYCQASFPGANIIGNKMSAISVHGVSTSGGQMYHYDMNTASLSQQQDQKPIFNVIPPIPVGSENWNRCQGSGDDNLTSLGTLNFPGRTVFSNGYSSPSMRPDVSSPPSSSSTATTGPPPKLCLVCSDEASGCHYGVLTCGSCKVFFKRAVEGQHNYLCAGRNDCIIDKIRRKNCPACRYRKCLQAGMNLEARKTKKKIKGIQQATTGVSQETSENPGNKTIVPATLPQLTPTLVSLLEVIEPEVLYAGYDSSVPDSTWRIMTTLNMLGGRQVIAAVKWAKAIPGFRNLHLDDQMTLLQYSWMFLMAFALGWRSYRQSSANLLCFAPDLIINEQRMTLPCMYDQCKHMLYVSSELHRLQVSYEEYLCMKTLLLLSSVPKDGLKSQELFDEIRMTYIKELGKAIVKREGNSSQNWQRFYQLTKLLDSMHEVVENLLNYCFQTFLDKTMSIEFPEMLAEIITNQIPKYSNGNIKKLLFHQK
3',5'-cyclic-AMP phosphodiesterase 4B (Homo sapiens), sequence (Q07343 whole entry, looked up): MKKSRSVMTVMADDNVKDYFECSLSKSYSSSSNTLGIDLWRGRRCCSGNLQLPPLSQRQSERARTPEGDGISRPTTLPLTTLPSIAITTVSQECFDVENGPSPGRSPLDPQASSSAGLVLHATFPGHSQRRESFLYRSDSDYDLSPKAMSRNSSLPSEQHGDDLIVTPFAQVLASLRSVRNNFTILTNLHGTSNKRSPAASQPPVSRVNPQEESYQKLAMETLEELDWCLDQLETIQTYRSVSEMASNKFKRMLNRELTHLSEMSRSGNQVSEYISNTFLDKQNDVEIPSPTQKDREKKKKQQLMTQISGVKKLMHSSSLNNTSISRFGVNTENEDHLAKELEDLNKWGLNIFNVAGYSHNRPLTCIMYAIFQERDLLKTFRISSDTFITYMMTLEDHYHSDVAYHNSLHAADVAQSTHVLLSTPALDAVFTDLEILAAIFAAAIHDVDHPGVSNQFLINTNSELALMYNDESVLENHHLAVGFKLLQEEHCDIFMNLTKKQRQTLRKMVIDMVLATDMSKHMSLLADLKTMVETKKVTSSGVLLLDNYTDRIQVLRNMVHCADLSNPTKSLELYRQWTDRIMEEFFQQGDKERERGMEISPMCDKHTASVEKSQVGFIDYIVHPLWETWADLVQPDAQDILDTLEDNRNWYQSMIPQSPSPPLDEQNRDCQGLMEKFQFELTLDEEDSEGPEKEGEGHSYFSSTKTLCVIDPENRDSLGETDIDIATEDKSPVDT
Pyruvate kinase PKM (Homo sapiens), sequence (P14618 whole entry, looked up): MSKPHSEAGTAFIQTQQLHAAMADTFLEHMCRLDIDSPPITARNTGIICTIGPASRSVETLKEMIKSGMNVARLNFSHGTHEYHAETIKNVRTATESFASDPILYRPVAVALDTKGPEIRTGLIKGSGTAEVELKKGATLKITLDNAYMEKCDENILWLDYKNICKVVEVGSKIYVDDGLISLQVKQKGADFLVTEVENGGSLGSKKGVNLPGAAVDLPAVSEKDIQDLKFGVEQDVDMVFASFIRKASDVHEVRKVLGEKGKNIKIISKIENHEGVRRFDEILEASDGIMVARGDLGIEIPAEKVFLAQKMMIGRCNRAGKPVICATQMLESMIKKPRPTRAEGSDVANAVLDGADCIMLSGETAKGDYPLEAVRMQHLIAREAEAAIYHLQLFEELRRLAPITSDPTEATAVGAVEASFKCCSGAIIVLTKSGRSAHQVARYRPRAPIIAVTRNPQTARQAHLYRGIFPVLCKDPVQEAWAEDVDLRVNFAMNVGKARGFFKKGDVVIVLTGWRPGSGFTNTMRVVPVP
Guanine nucleotide-binding protein G(i) subunit alpha-1 (Homo sapiens), sequence (P63096 whole entry, looked up): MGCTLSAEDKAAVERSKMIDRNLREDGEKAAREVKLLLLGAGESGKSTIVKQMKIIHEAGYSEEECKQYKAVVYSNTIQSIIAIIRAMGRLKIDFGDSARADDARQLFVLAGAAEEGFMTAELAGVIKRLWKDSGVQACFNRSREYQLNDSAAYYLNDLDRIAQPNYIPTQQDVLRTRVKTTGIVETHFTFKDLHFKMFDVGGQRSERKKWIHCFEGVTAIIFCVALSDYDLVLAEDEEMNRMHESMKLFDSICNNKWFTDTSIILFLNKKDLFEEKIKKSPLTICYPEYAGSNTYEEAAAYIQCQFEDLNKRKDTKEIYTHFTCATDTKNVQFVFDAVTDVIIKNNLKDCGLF
Alpha-galactosidase A (Homo sapiens), sequence (P06280 whole entry, looked up): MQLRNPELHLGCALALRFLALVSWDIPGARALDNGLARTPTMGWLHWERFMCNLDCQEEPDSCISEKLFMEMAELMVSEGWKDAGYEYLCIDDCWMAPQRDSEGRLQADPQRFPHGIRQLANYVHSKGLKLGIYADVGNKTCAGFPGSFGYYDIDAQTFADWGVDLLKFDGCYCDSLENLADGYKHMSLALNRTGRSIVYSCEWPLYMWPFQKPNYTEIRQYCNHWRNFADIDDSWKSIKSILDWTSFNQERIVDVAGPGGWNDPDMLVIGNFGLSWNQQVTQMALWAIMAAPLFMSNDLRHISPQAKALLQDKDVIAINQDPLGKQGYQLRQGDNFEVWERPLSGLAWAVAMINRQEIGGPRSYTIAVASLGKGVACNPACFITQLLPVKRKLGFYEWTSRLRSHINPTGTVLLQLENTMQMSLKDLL
Pyruvate kinase (Leishmania mexicana), sequence (Q27686 2-499 E452W): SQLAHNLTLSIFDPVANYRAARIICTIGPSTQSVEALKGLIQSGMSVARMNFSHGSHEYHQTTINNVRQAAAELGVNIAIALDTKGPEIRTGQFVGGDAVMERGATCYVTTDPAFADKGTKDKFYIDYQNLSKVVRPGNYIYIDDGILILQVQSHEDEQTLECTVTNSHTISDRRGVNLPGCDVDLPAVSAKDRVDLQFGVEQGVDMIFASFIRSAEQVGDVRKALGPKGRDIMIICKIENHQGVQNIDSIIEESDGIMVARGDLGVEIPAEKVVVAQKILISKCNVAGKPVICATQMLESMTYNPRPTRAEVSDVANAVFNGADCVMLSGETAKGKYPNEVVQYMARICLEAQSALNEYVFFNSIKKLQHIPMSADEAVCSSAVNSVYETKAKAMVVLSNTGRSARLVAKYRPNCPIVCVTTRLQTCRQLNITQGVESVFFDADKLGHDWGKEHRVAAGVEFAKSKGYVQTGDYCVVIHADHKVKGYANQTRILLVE
Cytochrome P450 2C19 (Homo sapiens), sequence (P33261 whole entry, looked up): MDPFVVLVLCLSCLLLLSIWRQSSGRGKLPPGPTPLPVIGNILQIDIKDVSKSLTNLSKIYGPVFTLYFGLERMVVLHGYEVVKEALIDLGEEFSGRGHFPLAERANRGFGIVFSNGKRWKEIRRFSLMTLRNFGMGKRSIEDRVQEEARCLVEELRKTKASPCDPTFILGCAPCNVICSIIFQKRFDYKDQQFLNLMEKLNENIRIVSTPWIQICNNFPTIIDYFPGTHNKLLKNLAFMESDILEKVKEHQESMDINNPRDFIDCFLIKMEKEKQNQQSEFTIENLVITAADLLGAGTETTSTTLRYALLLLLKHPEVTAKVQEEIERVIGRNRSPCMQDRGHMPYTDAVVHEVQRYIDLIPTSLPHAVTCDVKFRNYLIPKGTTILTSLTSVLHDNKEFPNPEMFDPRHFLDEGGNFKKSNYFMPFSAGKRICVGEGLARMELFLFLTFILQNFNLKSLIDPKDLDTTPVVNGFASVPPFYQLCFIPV
Cytochrome P450 2D6 (Homo sapiens), sequence (P10635 whole entry, looked up): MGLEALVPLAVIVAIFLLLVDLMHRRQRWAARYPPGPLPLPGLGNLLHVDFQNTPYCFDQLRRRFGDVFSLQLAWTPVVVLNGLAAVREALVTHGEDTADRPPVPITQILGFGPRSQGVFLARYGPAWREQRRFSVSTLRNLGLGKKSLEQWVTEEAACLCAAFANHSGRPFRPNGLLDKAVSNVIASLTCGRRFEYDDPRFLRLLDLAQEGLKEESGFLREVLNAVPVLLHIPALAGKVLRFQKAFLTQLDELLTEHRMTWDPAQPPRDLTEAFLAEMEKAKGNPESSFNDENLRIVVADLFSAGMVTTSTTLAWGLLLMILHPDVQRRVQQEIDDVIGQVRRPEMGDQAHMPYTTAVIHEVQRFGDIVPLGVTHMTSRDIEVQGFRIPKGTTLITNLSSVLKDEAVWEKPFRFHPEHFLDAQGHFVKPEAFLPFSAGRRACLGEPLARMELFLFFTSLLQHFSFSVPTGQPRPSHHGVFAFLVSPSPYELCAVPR
Muscarinic acetylcholine receptor M1 (Rattus norvegicus), sequence (P08482 whole entry, looked up): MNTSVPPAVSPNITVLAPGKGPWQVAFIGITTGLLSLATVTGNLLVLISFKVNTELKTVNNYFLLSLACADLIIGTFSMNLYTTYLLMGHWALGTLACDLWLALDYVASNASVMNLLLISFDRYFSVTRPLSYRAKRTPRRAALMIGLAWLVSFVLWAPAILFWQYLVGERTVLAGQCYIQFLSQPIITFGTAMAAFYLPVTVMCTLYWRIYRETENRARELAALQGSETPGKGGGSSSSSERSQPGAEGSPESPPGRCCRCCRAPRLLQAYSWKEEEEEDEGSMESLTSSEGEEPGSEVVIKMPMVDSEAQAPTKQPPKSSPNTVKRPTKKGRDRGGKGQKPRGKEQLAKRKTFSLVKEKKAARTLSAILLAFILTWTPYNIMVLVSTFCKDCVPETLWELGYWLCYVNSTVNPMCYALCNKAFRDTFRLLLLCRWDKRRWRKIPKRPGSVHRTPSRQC

On to `O=C(O)C(Cc1c[nH]c2ccccc12)NS(=O)(=O)c1cccc2nsnc12` (stereo unspecified), for which the values for the activity change, negative = inhibition in assay [1] and in assay [2] were 4.19% and 3.61%, respectively. Further, the activity, negative = inhibition in [3] was 6.46%. In addition, the Potency in assay [4] was > 20.6 µM. For the same compound, in assay [5], the activation is -7.91%.

`Nc1ccn([C@@H]2O[C@@H](CO)[C@@H](O)[C@H]2O)c(=O)n1`: the activity change, negative = inhibition in [1] was 10.7% [at 38 µM]; in assay [2], -7.43% [at 38 µM]. In addition, in [3], the activity, negative = inhibition was 19% [at 38 µM]. Also, the Potency in [4] is > 46 µM. Further, the Potency entry in [6], in assay [7], in assay [9], in [10] and in assay [11] was “inactive” in each case. In addition, the result in assay [8], in [12], in [13] and in assay [14] was inactive.

In the case of `CC(C)(C)c1cc(Br)c(O)c(CN(Cc2cc(C(C)(C)C)cc(Br)c2O)C2CCCCC2)c1`, the activity change, negative = inhibition in [1] is 10.4% [at 7.69 µM]; in assay [2], 3.39% [at 7.69 µM]; in assay [6], 19.2% [at 11.4 µM]. Also, in [3], the activity, negative = inhibition was -1.22% [at 7.69 µM]. Also, the results for the Potency in assay [4], in assay [15] and in assay [16] were > 46 µM, 0.199 µM (active) and 0.631 µM (active), respectively. The Potency entry in assay [7] was “inactive”.

For the compound `O=C(c1ccc(=O)oc1)N1CCN(C(c2ccccc2)c2ccccc2)CC1`, the activity change, negative = inhibition in [1] was 26.4%; in [2] it was -101% (active). The activity, negative = inhibition in assay [3] is -15.5%. Besides, the Potency in assay [4] was > 20.6 µM. Moreover, in assay [5], the activation was 9.9%.

`COc1ccc(C2=Nn3c(nnc3-c3ccccn3)SC2)cc1OC`: the activity change, negative = inhibition in assay [1] was -18.1%; in assay [2], 23.1%. Moreover, the activity, negative = inhibition in [3] is -0.925%. Besides, the Potency in assay [4] was > 20.6 µM. Besides, in assay [5], the activation was -20.2%.

In the case of `Cc1cccc(-n2ncc3c(NCc4ccco4)ncnc32)c1`, the activity change, negative = inhibition in assay [1] was -15.1%; in assay [2], -12.4%. In assay [3], the activity, negative = inhibition is -20.3%. In addition, the Potency in [4] is > 20.6 µM. For the same compound, the activation in [5] was 8.46%.

For `C=CCn1c(=N)c(C(=O)OCC)cc2c(=O)n3cccc(C)c3nc21`, the figures for the activity change, negative = inhibition in assay [1] and in [2] were 15.5% and -23.4%, respectively. Moreover, the activity, negative = inhibition in [3] was 28.1%. Besides, the Potency in assay [4] is > 20.6 µM; in assay [5] it was 10 µM (active).
